# From article PMC7862700, “An all-to-all approach to the identification of sequence-specific readers for epigenetic DNA modifications on cytosine”
# Experiments:
# Experiment in all cases: DAPPL (digital affinity profiling via proximity ligation, sequencing); 10 mM Tris-HCl pH 7.5, 50 mM NaCl, 1 mM DTT, 4% glycerol, room temperature, 30 min; GST-TFs on glutathione beads, 16-mer random dsDNA library, 0.1% formaldehyde crosslink after washing; high values mean tight binding
# Conditions in all cases: protein: recombinant; tags: N-terminal GST; dsDNA, one strand shown
# FLI1 = biological target: T1, FLI1 (Homo sapiens, UniProt Q01543 1-452)
# T1 sequence: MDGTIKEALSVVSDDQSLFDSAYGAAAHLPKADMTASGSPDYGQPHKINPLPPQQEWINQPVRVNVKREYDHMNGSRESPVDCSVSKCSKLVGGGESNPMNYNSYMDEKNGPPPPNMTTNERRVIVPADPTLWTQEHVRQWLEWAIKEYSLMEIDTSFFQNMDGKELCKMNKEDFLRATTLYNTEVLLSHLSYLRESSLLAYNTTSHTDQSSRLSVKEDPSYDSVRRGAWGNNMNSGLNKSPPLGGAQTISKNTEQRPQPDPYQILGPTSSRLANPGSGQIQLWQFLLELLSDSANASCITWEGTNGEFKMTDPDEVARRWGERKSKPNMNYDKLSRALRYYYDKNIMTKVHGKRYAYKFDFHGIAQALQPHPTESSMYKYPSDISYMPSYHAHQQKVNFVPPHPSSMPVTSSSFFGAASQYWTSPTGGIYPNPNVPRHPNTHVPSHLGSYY
# Summary of the method: (§1)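 Pools were built from human transcription factors expressed in yeast as GST fusions, captured on glutathione beads and DNA-barcoded, along with a tag-only sample. Incubation with 200 nmole of a 16-mer random double-stranded DNA library lasted 30 min at room temperature in Tris/NaCl/DTT/glycerol buffer, and was followed by washing, 0.1% formaldehyde crosslinking, proximity ligation, PCR amplification and Illumina NextSeq500 sequencing. Binding signal is the quotient of each hexamer's read frequency for a factor and its frequency for the tag-only sample.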
# ERG = biological target: T2, ERG (Homo sapiens, UniProt P11308 1-479)
# T2 sequence: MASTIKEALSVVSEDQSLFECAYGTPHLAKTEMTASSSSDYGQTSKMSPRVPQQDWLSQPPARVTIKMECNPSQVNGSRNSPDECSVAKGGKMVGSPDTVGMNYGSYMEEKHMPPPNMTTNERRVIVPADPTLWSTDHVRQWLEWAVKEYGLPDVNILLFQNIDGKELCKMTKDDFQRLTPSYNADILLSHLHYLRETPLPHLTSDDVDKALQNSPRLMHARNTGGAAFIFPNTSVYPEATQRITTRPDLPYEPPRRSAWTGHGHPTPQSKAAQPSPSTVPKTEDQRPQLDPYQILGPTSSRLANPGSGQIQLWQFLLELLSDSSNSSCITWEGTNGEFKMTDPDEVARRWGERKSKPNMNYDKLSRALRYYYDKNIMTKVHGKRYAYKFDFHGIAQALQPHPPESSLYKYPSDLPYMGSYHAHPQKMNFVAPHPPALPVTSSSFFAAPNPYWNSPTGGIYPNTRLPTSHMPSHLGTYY
# Summary of the method: as §1
# ELF1 = ELF1 (Homo sapiens, UniProt P32519 1-619)
# Chain of ELF1 (P32519 whole entry): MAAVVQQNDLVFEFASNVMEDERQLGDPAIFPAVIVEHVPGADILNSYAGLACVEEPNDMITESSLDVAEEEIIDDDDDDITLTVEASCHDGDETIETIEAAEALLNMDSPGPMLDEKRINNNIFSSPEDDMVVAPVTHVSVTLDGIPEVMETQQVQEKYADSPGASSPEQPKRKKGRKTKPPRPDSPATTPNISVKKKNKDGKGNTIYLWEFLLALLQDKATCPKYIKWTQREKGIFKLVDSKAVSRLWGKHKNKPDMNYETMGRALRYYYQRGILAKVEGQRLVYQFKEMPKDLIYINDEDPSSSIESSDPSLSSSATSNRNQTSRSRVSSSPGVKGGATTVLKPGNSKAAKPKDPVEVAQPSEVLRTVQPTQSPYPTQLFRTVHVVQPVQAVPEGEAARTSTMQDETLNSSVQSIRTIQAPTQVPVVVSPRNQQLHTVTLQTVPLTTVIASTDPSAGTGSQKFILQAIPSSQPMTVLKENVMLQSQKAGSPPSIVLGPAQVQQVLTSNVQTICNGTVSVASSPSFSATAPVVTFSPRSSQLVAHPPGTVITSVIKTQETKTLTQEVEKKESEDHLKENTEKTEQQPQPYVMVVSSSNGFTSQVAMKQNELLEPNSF
# Summary of the method: as §1
# EHF = biological target: T3, EHF (Homo sapiens, UniProt Q9NZC4 1-300)
# T3 sequence: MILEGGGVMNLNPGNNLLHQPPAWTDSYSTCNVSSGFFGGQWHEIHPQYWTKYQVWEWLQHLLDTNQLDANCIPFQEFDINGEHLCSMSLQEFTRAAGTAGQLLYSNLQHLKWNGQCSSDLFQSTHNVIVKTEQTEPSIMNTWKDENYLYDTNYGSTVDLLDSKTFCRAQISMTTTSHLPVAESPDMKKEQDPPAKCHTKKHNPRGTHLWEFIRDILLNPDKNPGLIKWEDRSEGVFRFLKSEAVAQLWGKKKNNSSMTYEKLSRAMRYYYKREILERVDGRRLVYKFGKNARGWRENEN
# Summary of the method: as §1
# SPIB = SPIB (Homo sapiens, UniProt Q01892 1-262)
# Chain of SPIB (Q01892 whole entry): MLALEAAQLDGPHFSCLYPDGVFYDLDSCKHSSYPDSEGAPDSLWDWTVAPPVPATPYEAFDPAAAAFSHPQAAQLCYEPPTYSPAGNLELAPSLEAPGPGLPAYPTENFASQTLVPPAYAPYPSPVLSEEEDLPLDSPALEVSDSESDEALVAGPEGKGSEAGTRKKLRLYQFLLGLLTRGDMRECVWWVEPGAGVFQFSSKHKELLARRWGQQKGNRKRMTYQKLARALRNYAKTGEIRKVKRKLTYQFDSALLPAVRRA
# Summary of the method: as §1
# ETV5 = ETV5 (Homo sapiens, UniProt P41161 1-510)
# Chain of ETV5 (P41161 whole entry): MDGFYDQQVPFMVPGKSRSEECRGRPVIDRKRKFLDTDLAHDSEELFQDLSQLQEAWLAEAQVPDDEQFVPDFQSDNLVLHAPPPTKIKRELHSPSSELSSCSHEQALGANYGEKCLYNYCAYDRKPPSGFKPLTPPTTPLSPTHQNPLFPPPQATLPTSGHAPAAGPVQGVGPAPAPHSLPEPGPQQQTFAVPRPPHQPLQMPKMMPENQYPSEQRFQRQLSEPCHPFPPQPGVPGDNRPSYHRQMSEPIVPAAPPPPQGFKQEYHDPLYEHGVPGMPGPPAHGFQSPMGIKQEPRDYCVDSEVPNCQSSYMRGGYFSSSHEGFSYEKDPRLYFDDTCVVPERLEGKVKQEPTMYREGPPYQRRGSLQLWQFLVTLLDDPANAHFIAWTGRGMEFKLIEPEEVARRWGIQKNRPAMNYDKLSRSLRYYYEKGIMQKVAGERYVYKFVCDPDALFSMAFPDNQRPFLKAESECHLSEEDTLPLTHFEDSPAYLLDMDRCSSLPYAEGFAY
# Summary of the method: as §1
# ELF4 = ELF4 (Homo sapiens, UniProt Q99607 1-663)
# Chain of ELF4 (Q99607 whole entry): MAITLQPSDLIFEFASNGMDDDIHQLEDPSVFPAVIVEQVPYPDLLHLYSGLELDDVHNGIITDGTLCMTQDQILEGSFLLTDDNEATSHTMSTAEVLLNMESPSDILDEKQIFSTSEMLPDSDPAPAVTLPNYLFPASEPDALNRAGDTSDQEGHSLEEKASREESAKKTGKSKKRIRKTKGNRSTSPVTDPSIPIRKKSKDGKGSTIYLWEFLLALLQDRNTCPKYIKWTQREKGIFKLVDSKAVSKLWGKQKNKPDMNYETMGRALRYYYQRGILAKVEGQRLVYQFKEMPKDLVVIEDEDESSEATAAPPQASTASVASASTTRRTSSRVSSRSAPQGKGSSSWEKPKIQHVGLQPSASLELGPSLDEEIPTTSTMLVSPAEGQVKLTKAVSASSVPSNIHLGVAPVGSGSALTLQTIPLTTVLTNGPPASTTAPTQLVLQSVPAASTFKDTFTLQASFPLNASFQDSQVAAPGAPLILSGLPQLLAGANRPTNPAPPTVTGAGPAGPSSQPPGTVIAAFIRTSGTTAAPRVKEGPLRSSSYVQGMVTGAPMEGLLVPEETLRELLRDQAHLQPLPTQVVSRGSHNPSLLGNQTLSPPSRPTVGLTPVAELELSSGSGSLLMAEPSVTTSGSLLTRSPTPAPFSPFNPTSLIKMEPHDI
# Summary of the method: as §1
# ETV2 = biological target: T4, ETV2 (Homo sapiens, UniProt O00321 1-342)
# T4 sequence: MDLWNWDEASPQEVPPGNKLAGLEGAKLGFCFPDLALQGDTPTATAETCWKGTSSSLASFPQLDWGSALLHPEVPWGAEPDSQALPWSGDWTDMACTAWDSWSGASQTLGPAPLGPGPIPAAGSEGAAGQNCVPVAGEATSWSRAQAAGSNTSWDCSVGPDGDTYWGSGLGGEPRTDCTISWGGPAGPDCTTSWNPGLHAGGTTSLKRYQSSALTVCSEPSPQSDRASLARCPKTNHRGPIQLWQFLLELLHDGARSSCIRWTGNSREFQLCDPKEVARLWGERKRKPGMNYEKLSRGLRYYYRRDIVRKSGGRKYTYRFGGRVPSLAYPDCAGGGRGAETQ
# Summary of the method: as §1
# ERF = biological target: T5, ERF (Homo sapiens, UniProt P50548 1-548)
# T5 sequence: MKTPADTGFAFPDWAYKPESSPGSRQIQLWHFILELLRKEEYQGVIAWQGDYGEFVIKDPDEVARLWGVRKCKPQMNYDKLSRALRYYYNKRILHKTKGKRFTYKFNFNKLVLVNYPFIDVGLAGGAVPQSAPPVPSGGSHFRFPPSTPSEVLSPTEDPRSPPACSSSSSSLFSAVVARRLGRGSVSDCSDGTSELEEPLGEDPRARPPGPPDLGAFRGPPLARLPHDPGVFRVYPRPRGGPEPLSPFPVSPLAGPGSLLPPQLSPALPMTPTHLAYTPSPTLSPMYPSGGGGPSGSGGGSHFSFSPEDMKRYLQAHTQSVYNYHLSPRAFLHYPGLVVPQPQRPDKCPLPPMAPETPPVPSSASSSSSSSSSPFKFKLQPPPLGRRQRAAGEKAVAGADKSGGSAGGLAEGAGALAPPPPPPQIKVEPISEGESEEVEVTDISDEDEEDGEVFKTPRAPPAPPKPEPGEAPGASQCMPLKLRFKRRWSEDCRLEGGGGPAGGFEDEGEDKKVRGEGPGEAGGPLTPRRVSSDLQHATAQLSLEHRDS
# Summary of the method: as §1
# ETV3L = biological target: T6, ETV3L (Homo sapiens, UniProt Q6ZN32 1-361)
# T6 sequence: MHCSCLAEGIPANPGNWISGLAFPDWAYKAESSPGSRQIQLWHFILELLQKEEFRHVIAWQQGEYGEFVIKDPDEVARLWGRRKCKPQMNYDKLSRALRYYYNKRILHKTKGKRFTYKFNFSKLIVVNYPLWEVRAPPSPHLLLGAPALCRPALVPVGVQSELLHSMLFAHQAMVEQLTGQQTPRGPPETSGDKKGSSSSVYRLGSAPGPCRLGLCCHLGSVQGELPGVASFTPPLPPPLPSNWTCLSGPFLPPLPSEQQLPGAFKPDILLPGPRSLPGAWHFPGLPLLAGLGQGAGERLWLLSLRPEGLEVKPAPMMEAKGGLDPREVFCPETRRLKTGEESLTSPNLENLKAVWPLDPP
# Summary of the method: as §1
# ETS2 = biological target: T7, ETS2 (Homo sapiens, UniProt P15036 1-469)
# T7 sequence: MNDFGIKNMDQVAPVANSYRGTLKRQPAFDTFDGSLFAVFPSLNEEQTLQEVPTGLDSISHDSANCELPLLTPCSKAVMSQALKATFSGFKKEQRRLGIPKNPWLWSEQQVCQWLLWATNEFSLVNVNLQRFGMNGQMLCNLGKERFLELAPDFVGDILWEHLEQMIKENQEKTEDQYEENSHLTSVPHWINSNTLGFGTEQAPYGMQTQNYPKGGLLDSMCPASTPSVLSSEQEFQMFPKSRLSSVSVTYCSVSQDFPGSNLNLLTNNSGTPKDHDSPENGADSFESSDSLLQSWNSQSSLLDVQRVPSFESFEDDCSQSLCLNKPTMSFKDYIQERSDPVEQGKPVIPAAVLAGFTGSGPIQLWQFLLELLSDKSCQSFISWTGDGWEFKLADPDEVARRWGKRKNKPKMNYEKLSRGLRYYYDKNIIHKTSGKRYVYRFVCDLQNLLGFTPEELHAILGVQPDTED
# Summary of the method: as §1
# ETV7 = biological target: T8, ETV7 (Homo sapiens, UniProt Q9Y603 1-341)
# T8 sequence: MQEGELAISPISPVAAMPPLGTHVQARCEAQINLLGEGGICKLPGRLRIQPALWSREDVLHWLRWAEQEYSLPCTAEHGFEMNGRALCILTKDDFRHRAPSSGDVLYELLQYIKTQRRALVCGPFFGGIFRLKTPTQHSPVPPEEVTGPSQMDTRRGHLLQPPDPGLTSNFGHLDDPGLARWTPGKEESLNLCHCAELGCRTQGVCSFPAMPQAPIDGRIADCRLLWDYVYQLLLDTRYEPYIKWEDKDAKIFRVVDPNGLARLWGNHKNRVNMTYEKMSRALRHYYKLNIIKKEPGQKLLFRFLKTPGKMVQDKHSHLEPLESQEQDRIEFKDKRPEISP
# Summary of the method: as §1
# ETV3 = biological target: T9, ETV3 (Homo sapiens, UniProt P41162-2 1-143)
# T9 sequence: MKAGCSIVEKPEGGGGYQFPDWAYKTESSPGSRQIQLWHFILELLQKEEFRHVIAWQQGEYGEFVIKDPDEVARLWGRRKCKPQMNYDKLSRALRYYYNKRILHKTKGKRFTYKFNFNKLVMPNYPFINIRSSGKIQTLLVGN
# Summary of the method: as §1
sequence,measurement,setting,value
CGCTGG,binding signal,FLI1,"1.05 fold enrichment (6-mer frequency, TF over GST control)"
same,binding signal,ERG,"1.03 fold enrichment (6-mer frequency, TF over GST control)"
same,binding signal,ELF1,"1.08 fold enrichment (6-mer frequency, TF over GST control)"
same,binding signal,EHF,"1 fold enrichment (6-mer frequency, TF over GST control)"
same,binding signal,SPIB,"1.01 fold enrichment (6-mer frequency, TF over GST control)"
same,binding signal,ETV5,"1 fold enrichment (6-mer frequency, TF over GST control)"
same,binding signal,ELF4,"1.02 fold enrichment (6-mer frequency, TF over GST control)"
same,binding signal,ETV2,"1.03 fold enrichment (6-mer frequency, TF over GST control)"
same,binding signal,ERF,"1.05 fold enrichment (6-mer frequency, TF over GST control)"
same,binding signal,ETV3L,"1.03 fold enrichment (6-mer frequency, TF over GST control)"
same,binding signal,ETS2,"1.1 fold enrichment (6-mer frequency, TF over GST control)"
same,binding signal,ETV7,"1.02 fold enrichment (6-mer frequency, TF over GST control)"
same,binding signal,ETV3,"1.12 fold enrichment (6-mer frequency, TF over GST control)"
